The source of these data is PubChem BioAssay AID686979 (National Center for Advancing Translational Sciences (NCATS), 2013).

Structures are written as SMILES. The whole screen tested about 420,000 compounds, of which about 50,000 (12%) were called active. Entries that show only a call come without a potency. Another 26% or so got no clear call; they are omitted. The call rests on the fitted dose curve; in most records, active means well fitted inhibition curve with a large enough effect; inconclusive means small, poorly fitted or top-dose-only effect; inactive means flat fitted curve, though single readings scatter. The sample as a whole holds a higher share of actives than the screen did.
Potency means the concentration at half of the fitted maximal effect.

This experiment can be described thus: qHTS for Inhibitors of human tyrosyl-DNA phosphodiesterase 1 (TDP1): qHTS in cells in presence of CPT. Further: nearly all actives have a fitted effect of over 55% in size. The note with it: chicken DT40 Tdp1-/-;hTDP1 cells + 20 nM CPT, ATP luminescence, 48 h; series mostly up to 46.2 µM. A digest of the protocol: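 Chicken DT40 Tdp1-/- cells stably complemented with human TDP1 were seeded at 400 cells/well in medium containing 20 nM camptothecin, exposed to pin-transferred compounds, and grown at 37 °C for at least 48 hr. Viability was read as ATP luminescence.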
(In general: In qHTS, concentration-response curves come from the screen itself.)
For the compound `COc1ccccc1OCCOc1ccc(/C=C2\C(=N)N3N=C(C)SC3=NC2=O)cc1`, the Potency result was “inactive”. Next, `COc1cc(SC)ccc1C(=O)N(Cc1ccccc1)c1ccccc1`: “inactive”; `COc1ccc(C(=O)CSc2nc(C)cc(C)n2)cc1[N+](=O)[O-]`: “inactive”. Next, `CCCNC(=O)C1(C)CCCN(C(=O)c2cccc(OC(C)=O)c2C)C1` (configuration not stated): “inactive”; `Cc1c(Cl)cccc1NC(=O)NCc1ccc(C)n1C`: “inactive”; `COCCn1c(=O)c(-c2ccccc2)nc2cnc(N3CCOCC3)nc21`: “inactive”.

`CCCOC(=O)c1[nH]c2c(c1C)C(=O)CC(c1cccs1)C2` (configuration not stated): the Potency was 0.58 µM (active). As for `COc1ccc(N2c3ccccc3CN(Cc3ccccc3)[C@@H](C)[C@H]2Cc2ccc(-c3ccccc3)cc2)cc1`, the Potency is 23.1 µM (active).

In the case of `N#CCC(=O)NC1CCC(CC2CCC(NC(=O)CC#N)CC2)CC1` (configuration not stated), the Potency entry was “inactive”. Next, `CCOc1ccccc1CN1CCN(C2CCC2)CC1CCO` (configuration not stated): “inactive”; `Cc1c(NC(=O)C(C)OC(=O)c2c3c(nc4ccccc24)CCC(C)C3)c(=O)n(-c2ccccc2)n1C` (configuration not stated): 13 µM (active); `O=C(COc1ccc2c(c1)CCC2)N1CCN(c2ccc(F)cc2)CC1`: “inactive”. The entry for `NC(=O)c1ccc(Nc2ccc3nonc3c2[N+](=O)[O-])cc1` is “inactive”; for `O=C(NCc1ccccc1)C1=C[C@@H](C2CCCCC2)C[C@@H](OCc2ccc(CO)cc2)O1` it is 16.4 µM (active). The entry for `CCOC(=O)c1cnc2c(C)cc(Cl)cc2c1NCCc1ccc(OC)c(OC)c1` is “inactive”; for `COc1cc(NC(=O)c2ccc(CNc3c(N4CCCC4)c(=O)c3=O)cc2)cc(OC)c1OC` it is “inactive”.

As to `COc1ccc(-c2nnc(SCC(=O)NC3CCCCC3)o2)cc1OC`, the Potency was 20.6 µM (active).

Turning to `S=C(NCc1ccc2c(c1)OCO2)NCc1ccco1`, the Potency entry is “inactive”.

For `Cc1nnc(OCC(=O)NCCC2=CCCCC2)c2ccccc12`, the Potency entry was “inactive”. Regarding `CCOC(=O)N1CCN(C(=O)c2ccc(S(=O)(=O)c3ccc(C)cc3)c(NC(C)=O)c2)CC1`, the Potency result was “inactive”. As for `Cc1ccc(NC(=O)COC(=O)C2CC2)cc1S(=O)(=O)N1CCOCC1`, the Potency entry was “inactive”. Next, `Cc1nc2c(C(=O)NCc3ccc4c(c3)OCO4)c[nH]n2c(=O)c1Cc1ccccc1F`: “inactive”. On to `CCc1nc2c(OCC(=O)C(C)(C)C)cccn2c1N(C)C(=O)c1ccccc1F`, for which the Potency entry was “inactive”. As for `Cc1cccc(NC(=O)/C(=C\c2ccco2)NC(=O)c2ccccc2)c1`, the Potency result was “inactive”.

Regarding `NC(=O)c1ncn([C@@H]2O[C@H](CNCc3cnc(N4CCOCC4)s3)[C@@H](O)[C@H]2O)n1`, the Potency entry is “inactive”. Take `CN1CCN(CCNC(=O)Nc2ccccc2[N+](=O)[O-])CC1`: the Potency entry is “inactive”. On to `CN(C(=O)CC1C(=O)NCCN1Cc1ccc2ccccc2c1)C1CCOCC1` (configuration not stated), for which the Potency entry was “inactive”. Next, `Cc1ccccc1NC(=O)Cc1nc(COC(=O)c2cccnc2Cl)cs1`: “inactive”; `Cc1ccc(NC(=O)C(C)c2cccc(C(=O)c3ccccc3)c2)cc1` (configuration not stated): 14.6 µM (active); `Cc1nc(-c2ccc([N+](=O)[O-])cc2)c(-c2ccccc2)o1`: “inactive”.

Consider `COc1ccc(C)cc1NC(=O)CN(C)S(=O)(=O)c1ccc2c(c1)n(C)c(=O)c(=O)n2C`, for which the Potency entry is “inactive”.

For the compound `CC(C)C[C@@H](CO)N1CCN(Cc2ccc(O)cc2)CCC1=O`, the Potency entry is “inactive”. Turning to `CO/N=C/c1cn(-c2ccc(Cl)cc2)nn1`, the Potency result was “inactive”.

Take `Cc1cc(C)cc(C(=O)NCCN2CCOCC2)c1`: the Potency entry is “inactive”. As for `COc1ccc(C2c3c(oc4ccccc4c3=O)C(=O)N2Cc2ccc3c(c2)OCO3)cc1` (configuration not stated), the Potency entry is “inactive”. On to `COC(=O)[C@@H]1CC2=CC(=O)CC[C@]2(C)[C@@]23O[C@@H]2C[C@@]2(C)[C@@H](CC[C@@]24CCC(=O)O4)[C@H]13`, for which the Potency entry was “inactive”. The figure for `CCCN1C(=O)C(O)(CC(=O)c2ccc(CC)cc2)c2cc(Br)ccc21` (configuration not stated) is 7.31 µM (active); for `O=C(CN1CCCCCC1)Nc1ccc(Br)cc1[N+](=O)[O-]` it is “inactive”. Next, `COc1ccc(CCN2CC(C(=O)OCC(=O)NCc3ccccc3Cl)CC2=O)cc1OC` (configuration not stated): “inactive”; `Cc1ccc(N(C(=O)c2snc(C(N)=O)c2N)C(C(=O)NCC2CCCO2)c2c[nH]c3ccccc23)cc1` (configuration not stated): 4.61 µM (active). Next, `CN(Cc1ccccc1)C(=O)c1cc2c(=O)n(C)c3ccccc3c2s1`: “inactive”; `CN(C)CCCN(C(=O)COc1ccccc1)c1nc2c(Cl)cccc2s1`: “inactive”; `Cc1noc(C)c1-c1nc(CSc2ccc(Cl)cc2)no1`: “inactive”. As to `CNC(=O)COc1ccc(S(=O)(=O)Nc2ccccc2)cc1`, the Potency entry is “inactive”. On to `O=C(NNC(=O)C1CCCC1)c1ccc(F)cc1`, for which the Potency result is “inactive”. For the compound `CCC1CCCCN1S(=O)(=O)Cc1ccccc1Cl` (configuration not stated), the Potency entry is “inactive”.

Turning to `CC[C@]12c3[nH]c4ccc(Cl)cc4c3CCN1C(=O)[C@@H](CC(=O)NCCCOC)C[C@@H]2C(=O)N1CCN(C(=O)c2ccco2)CC1`, the Potency result was “inactive”.

Turning to `S=c1ccc2ccccc2[nH]1`, the Potency was 13 µM (active). Consider `CCC1CN(S(=O)(=O)c2cc(-c3cc(C)no3)ccc2C)c2cc(C)ccc2O1` (configuration not stated), for which the Potency is 20.6 µM (active). Next, `O=c1oc(/C=C/c2ccccc2)nc2ccccc12`: “inactive”; `COc1ccc(NC(=O)CSc2nnc(-c3ccccc3F)n2C2CC2)cc1S(N)(=O)=O`: “inactive”. The entry for `CCN(CCCNC(=O)C1CCN(S(=O)(=O)c2cnc[nH]2)CC1)c1ccccc1` is “inactive”; for `O=C(Cc1coc2ccc3ccccc3c12)NCc1cccs1` it is “inactive”; for `CC1(C)CC(CNCCC(c2ccc(F)cc2)c2ccco2)CCO1` (configuration not stated) it is 25.9 µM (active). Take `O=C(NCCCN1CCOCC1)c1cc(-c2cccc(O)c2)on1`: the Potency result is “inactive”.

For the compound `Cc1ccc(S(=O)(=O)c2c(COC(=O)c3cccc(Cl)c3)c(-c3ccccc3)nn2C)cc1`, the Potency is 23.1 µM (active). As to `Cc1cccc(N(C(=O)c2csnn2)C(C(=O)NCc2ccccc2)c2ccncc2)c1` (configuration not stated), the Potency entry was “inactive”.

Consider `O=C(c1cc2ccccc2s1)N1CCN(c2ccccn2)CC1`, for which the Potency entry was “inactive”.

On to `Cc1ccc(CNC(=O)CCc2c(C)nc3c(c(C)nn3-c3ccccc3)c2C)cc1`, for which the Potency result was “inactive”. As for `COC(=O)c1ccc(/C=C2/C(=O)Oc3ccccc32)cc1`, the Potency entry is “inactive”.

For `COc1cc(Nc2nc3ccc(Cl)cc3n3cnnc23)cc(OC)c1OC`, the Potency is 20.6 µM (active).

On to `Cc1ccc(CNC(=O)C2CCN(S(=O)(=O)c3ccc4nc5c(c(C(=O)O)c4c3)CC(C)CC5)CC2)cc1` (configuration not stated), for which the Potency entry was “inactive”.

Consider `C/C(=C/C(=O)N1CCN(C)CC1)C(=O)O`, for which the Potency entry is “inactive”.

Regarding `Cn1cc(CCC(=O)NC2CC2)c2ccccc21`, the Potency result was “inactive”. Next, `C#CC(CCN1CCCCC1)(OC)c1ccccc1` (configuration not stated): “inactive”; `COc1cc(CNC2CCCC2)c(Br)cc1OCc1ccccc1`: 20.6 µM (active).

With `Nc1c(N(CCCO)C(=O)C2CCCC2)c(=O)[nH]c(=O)n1Cc1ccccc1`, the Potency result is “inactive”. On to `COc1ccc(CCNC(=O)c2ccc(CSCc3ccc(C)cc3)o2)cc1OC`, for which the Potency was 14.6 µM (active). For `COc1cccc(NC(=O)c2ccc(S(=O)(=O)N(C)C)cc2)c1`, the Potency result was “inactive”. For `CCc1nnc(NC(=O)c2cc(S(=O)(=O)N3CCCCC3)ccc2C)s1`, the Potency result is “inactive”. On to `Cc1ccc(NC(=O)CSc2sc3c(O)cc(=O)[nH]c3c2C#N)cc1C`, for which the Potency entry is “inactive”. Next, `O=C(CSc1ncn[nH]1)N/N=C/c1ccc(F)cc1`: “inactive”; `O=C(Nn1c(-c2ccccc2)nc2ccccc2c1=O)c1ccc([N+](=O)[O-])cc1`: “inactive”; `Cc1ccc(C)c(NC(CC(=O)c2ccccc2)C(=O)OCC(=O)c2cccs2)c1` (configuration not stated): 18.4 µM (active). Next, `COc1cccc(Cn2c(=O)c(-c3ccccc3)nc3cnc(OC)nc32)c1`: “inactive”. For the compound `O=C(NCCc1ccccn1)c1cc(-c2ccc(Cl)cc2)nc2ccccc12`, the Potency was 13 µM (active).

`CN(C(=O)COc1ccccc1)c1nnc(-c2ccncc2)s1`: the Potency entry is “inactive”.

For `O=C(Nc1ccc(Oc2ccccc2)cc1)C1CCN(S(=O)(=O)c2ccc(Cl)cc2)CC1`, the Potency entry was “inactive”.

As for `CCOCCCNC(=O)c1cc2c(=O)n3ccccc3nc2s1`, the Potency entry was “inactive”. Take `Cc1cccc(C)c1NC(=O)CNC(=O)c1ccc2c(c1)OCCO2`: the Potency entry was “inactive”.

With `CCOC(=O)c1ccc(NC(=O)CCn2c(=O)oc3ccccc32)cc1`, the Potency entry was “inactive”. For the compound `O=C(Nc1ccc(F)cc1)C(CCc1ccccc1)N1CCN(CC(=O)N2CCCC2)CC1` (configuration not stated), the Potency result is “inactive”. Turning to `O=C(NCc1ccccn1)c1cc(Br)ccc1Cl`, the Potency result is “inactive”. The entry for `Cc1ccc2nc(Nc3ccccc3O)nc(-c3ccccc3)c2c1` is “inactive”; for `CCOc1ccc(NC(=O)Cn2cc(C(=O)c3ccc(C)cc3)c(=O)c3cc4c(cc32)OCCO4)cc1` it is “inactive”.

On to `CC(C)c1nnc(NC(=O)C2CC(=O)N(CCc3ccc(F)cc3)C2)s1` (configuration not stated), for which the Potency entry is “inactive”. Next, `COc1cc(SC)ccc1C(=O)Nc1nc(C)cs1`: 20.6 µM (active); `COc1cc(OC)c(NS(=O)(=O)c2cn(C)cn2)cc1Cl`: “inactive”. For `COc1ccccc1CNC(=O)c1cc(-c2cc(Cl)ccc2C)n[nH]1`, the Potency is 16.4 µM (active). Next, `CC(=O)c1ccccc1NC(=O)COC(=O)C1COc2ccccc2O1` (configuration not stated): “inactive”.

`COCCNc1nc(NCc2ccc(NC(C)=O)cc2)c2sccc2n1`: the Potency entry was “inactive”. As for `c1cncc(CNc2ccnc(-c3ccc4c(c3)OCO4)n2)c1`, the Potency was 8.2 µM (active). In the case of `CCCCNC(=O)C1(O)c2ccccc2NC(=O)N1c1ccc(Cl)cc1` (configuration not stated), the Potency result was “inactive”.

For the compound `Cc1ccc(S(=O)(=O)N(CC(O)CN2C(=O)NC(C)(C)C2=O)c2cccc([N+](=O)[O-])c2)cc1` (configuration not stated), the Potency result was “inactive”. Next, `O=C(CSc1ncccn1)NCCc1ccccc1`: “inactive”; `COc1ccc(CCNC(=O)C(=O)NCC2OCCN2S(=O)(=O)c2ccc(OC)c(C)c2)cc1` (configuration not stated): 18.4 µM (active). Next, `NS(=O)(=O)c1cccc(NC(=O)CC23CC4CC(CC(Br)(C4)C2)C3)c1`: “inactive”.

As to `COCCCNC(=O)/C(C#N)=C/c1c(N2CCCCCC2)nc2ccccn2c1=O`, the Potency result is “inactive”. As for `COc1ccc(S(=O)(=O)Nc2ccc(S(=O)(=O)N3CCCCC3)cc2)cc1OC`, the Potency result was “inactive”.

For `COc1ccc(S(=O)(=O)N2CCOCC2)cc1C(=O)NC1CCCCC1`, the Potency result is “inactive”. For `COc1ccc(C2/C(=C(/O)c3ccc(OC(C)C)cc3)C(=O)C(=O)N2CCCN2CCOCC2)cc1` (configuration not stated), the Potency result is “inactive”.

Regarding `O=C1/C(=C/c2cccs2)SC(=S)N1C1CCS(=O)(=O)C1` (configuration not stated), the Potency is 14.6 µM (active).
